# A number with no mark means an inactive call. Entries that show only a call come without a potency. Calls of active or inactive are those of the source. Calls come from the whole dose curve; as a rule, active = well fitted activation curve with a large enough effect in the repeat runs; inconclusive = weak or mixed curves; inactive = flat fitted curve, though single readings scatter.
# Biological target: KiSS-1 receptor (Homo sapiens) (UniProt Q969F8)
# Experiment: Human kisspeptin (KISS1R) small molecule agonists, calcium flux assay in KISS1R-HEK293 cells (AID 1920064)
# Conditions: KISS1R-HEK293, calcium flux fluorescence, agonist; series mostly up to 76.8 µM
# Excerpt: National Center for Advancing Translational Sciences [NCATS]
# Division of Preclinical Innovation [DPI]
# U.S. Environmental Protection Agency [EPA]
# National Institutes of Environmental Health Sciences [NIEHS]
# National Toxicology Program [NTP]
# U.S. Food and Drug Administration [FDA]
# Kisspeptin and its receptor KISS1R play key roles in mammalian reproduction due to their involvement in the onset of puberty and control of the hypothalamic-pituitary-gonadal axis such as regulates GnRH release from the hypothalamus. The kisspeptin/KISS1R system also plays a direct role in peripheral organs (including the ovary, testis, uterus, and placenta) and is implicated in reproductive diseases such as miscarriage and polycystic ovary syndrome (PCOS). Abnormal KISS1R activity is associated with abnormal puberty, infertility, endometriosis, and hormone-dependent tumors. The KISS1 receptor (KISS1R, also called GPR54), a G-protein-coupled receptor (GPCR), acts (through phospholipase C) to increase intracellular inositol trisphosphate and then release intracellular calcium stores. Cell-based KISS1R-HEK293 assay is using HEK293 cells that have been genetically engineered to express the human KISS1R, which activity can be measured by calcium signaling. A compound/drug can activate (agonist) KISS1R that can be monitored by levels of intracellular calcium.
# KISS1R-HEK293 cells developed by Codex Corp contain human KISS1R gene, which was stably integrated into HEK 293 cells. The compound activation can be detected by fluorescence intensity via calcium flux assay. This cell line has been used to screen the Tox21 10K compound library to identify agonists of KISS1R.
# KISS1R-Hek293 cells were dispensed at 1500 cells/4uL/well in 1536-well black wall/clear bottom plates using a multidrop dispenser. After the assay plates were incubated at a 37 C/5% CO2 incubator for 18 hours, 4 microL of Calcium Dye Solution was added to each well. The plates were incubated at 37 C for 1 hour. And then 23 nL of compounds dissolved in DMSO, positive controls, or DMSO only was transferred to the assay plate by a pin tool station. The fluorescence intensity in the plates was measured using FDSS 7000EX kinetic plate reader with a filter set of Ex/Em=480/540 for 3 min at 1 sec intervals. Each test compound was measured at 15 concentrations and in triplicates.
# Sequence of KiSS-1 receptor (Homo sapiens) (Q969F8 whole entry, looked up): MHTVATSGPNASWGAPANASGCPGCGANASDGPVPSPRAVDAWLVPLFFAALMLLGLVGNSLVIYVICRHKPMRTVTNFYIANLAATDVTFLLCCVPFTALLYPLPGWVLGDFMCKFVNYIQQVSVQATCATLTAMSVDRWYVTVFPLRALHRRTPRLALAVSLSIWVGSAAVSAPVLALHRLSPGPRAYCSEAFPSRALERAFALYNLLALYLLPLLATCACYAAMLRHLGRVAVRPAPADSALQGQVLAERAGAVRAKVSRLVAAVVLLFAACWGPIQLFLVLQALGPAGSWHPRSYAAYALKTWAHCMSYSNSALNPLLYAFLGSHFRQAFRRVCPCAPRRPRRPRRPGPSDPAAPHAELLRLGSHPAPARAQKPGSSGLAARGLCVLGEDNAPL
SMILES,Potency,activation
CCCCC(CC)COCCO (stereo not given),inactive,
C1=Cc2ccccc2C1,inactive,
CN(C)c1ccc(C(=C2C=CC(=[N+](C)C)C=C2)c2ccc(N(C)C)cc2)cc1,inactive,
O=Cc1cccc([N+](=O)[O-])c1,inactive,
COc1ccccc1C=O,inactive,
CCOC(=O)C(C)Oc1ccc(Oc2cnc3cc(Cl)ccc3n2)cc1 (stereo not given),inactive,
CC(C)c1ccc(S(=O)(=O)O)cc1,inactive,
N[C@@H](CSSC[C@H](N)C(=O)O)C(=O)O,,-0.737% [at 0.29 µM]
CC1=C(O)C(=O)C(C)O1 (stereo not given),inactive,
C=CC(=O)OCC(CO)(COC(=O)C=C)COC(=O)C=C,inactive,
O=C(O)Cc1ccc(CCNS(=O)(=O)c2ccc(Cl)cc2)cc1,inactive,
CC(=O)OCCC1CCCCC1,inactive,
O=C(NCC1CCCCN1)c1cc(OCC(F)(F)F)ccc1OCC(F)(F)F (stereo not given),inactive,
C=CC(C)(O)CC/C=C(/C)CCC=C(C)C (stereo not given),inactive,
c1ccc(SCCSc2ccccc2)cc1,inactive,
Oc1cc(O)c2c(c1)O[C@H](c1ccc(O)c(O)c1)[C@H](O)C2,inactive,
C[N+](C)(CCOc1ccccc1)Cc1cccs1,inactive,
OCC#CCO,inactive,
COC(=O)c1ccc(C)cc1C1=NC(C)(C(C)C)C(=O)N1 (stereo not given),inactive,
CC(=O)/C=C/C1C(C)=CCC(C)C1(C)C (stereo not given),inactive,

SMILES,Potency,activation
O=C(O)c1cc(O)c(O)c(O)c1,inactive,
CC1(C)[C@H]2CC[C@](C)(C2)[C@H]1O,inactive,
O=C(C(=O)c1ccccc1)c1ccccc1,inactive,
NCc1ccc(S(N)(=O)=O)cc1,inactive,
C1CCC(SSC2CCCCC2)CC1,inactive,
C=COCCOCCOCCOC=C,inactive,
CC1=CC(=O)NS(=O)(=O)O1,inactive,
CCCCCCCC(=O)N(C)C,inactive,
O=C1OC(=O)c2ccccc21,inactive,
Cc1cc(O)cc(C)c1Cl,inactive,
COc1cccc2c1C(=O)c1c(O)c3c(c(O)c1C2=O)C[C@@](O)(C(=O)CO)C[C@@H]3O[C@H]1C[C@H](N)[C@H](O)[C@H](C)O1,inactive,
CCCCCOC(C)=O,inactive,
OCCCC1CCCCC1,inactive,
COc1ccc(Cl)cc1C,inactive,
O=C1C(c2[nH]c3ccc(S(=O)(=O)O)cc3c2O)=Nc2ccc(S(=O)(=O)O)cc21,inactive,
c1ccc2cc3c4ccccc4c4ccccc4c3cc2c1,inactive,
Cc1cccc(S(=O)(=O)O)c1C,inactive,
Cc1[nH]cnc1-c1ccc(Cl)cc1,inactive,
CCN(CC)CCN,inactive,
O=S(=O)(O)CCCN1CCOCC1,inactive,

# From PubChem BioAssay (Tox21)
